# Assay results taken from PubChem BioAssay.
# A number with no mark means an inactive call. The list shows a part of the results. Calls of active or inactive are those of the source.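 The calls were made as follows, unless noted: active = fluorescence ratio falls more than 5 SD below the full-stimulation control mean, in both duplicate runs; inactive = the rest.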
# Tests used:
# [1] = target: Short transient receptor potential channel 4 (Mus musculus) (UniProt Q9QUQ5); test: mouse TRPC4 membrane potential modulation by TRPC6 hits, confirmation, selectivity assay for TRPC6 inhibitor project, cell-based, second specificity screen, HEK293 TRPC4/mu-opioid (AID 2776;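 active = compounds whose fluorescence signal differed from control wells by over 3 SD, either direction, in both duplicate plates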); settings: HEK293 TRPC4/MOR, membrane potential dye fluorescence, at 10 µM, channel activated by saturating DAMGO dose; stronger effect = higher value
# Short transient receptor potential channel 4 (Mus musculus), sequence (Q9QUQ5 whole entry, looked up): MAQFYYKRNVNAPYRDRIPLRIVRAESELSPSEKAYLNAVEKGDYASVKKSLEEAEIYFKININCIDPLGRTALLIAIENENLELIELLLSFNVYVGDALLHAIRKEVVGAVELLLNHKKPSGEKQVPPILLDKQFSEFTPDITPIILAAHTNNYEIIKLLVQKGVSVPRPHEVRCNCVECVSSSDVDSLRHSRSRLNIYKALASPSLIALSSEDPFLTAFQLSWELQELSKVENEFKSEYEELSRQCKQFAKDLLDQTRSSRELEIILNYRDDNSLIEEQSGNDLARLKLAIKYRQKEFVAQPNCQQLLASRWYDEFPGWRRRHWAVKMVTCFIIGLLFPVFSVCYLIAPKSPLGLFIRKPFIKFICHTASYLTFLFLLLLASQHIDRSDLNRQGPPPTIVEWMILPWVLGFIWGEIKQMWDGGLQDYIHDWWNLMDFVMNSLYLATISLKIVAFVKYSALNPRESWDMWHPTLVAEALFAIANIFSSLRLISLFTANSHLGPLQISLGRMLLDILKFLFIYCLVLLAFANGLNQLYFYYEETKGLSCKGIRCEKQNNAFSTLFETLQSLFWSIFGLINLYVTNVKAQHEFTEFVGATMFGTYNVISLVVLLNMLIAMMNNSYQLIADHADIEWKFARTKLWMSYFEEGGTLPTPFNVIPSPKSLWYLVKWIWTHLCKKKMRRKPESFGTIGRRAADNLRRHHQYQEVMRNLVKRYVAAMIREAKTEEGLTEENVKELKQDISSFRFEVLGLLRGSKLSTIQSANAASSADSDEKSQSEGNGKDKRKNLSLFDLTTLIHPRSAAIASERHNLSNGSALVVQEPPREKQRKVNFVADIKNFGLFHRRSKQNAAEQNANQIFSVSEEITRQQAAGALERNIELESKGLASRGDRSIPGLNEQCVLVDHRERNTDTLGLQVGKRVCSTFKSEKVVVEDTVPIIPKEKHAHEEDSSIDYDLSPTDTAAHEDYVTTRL
# [2] = system: transient receptor potential cation channel C4 (TRPC4), mouse; test: mouse TRPC4 modulation by TRPC6 hits, confirmation, selectivity assay for TRPC6 inhibitor project, cell-based, HEK293 TRPC4/mu-opioid, membrane potential dye (AID 2777;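 active = rise or fall in signal beyond 3 SD of buffer-only wells in both replicate plates, either sign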;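 also: integrated kinetic ratio of fluorescence range over baseline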); settings: membrane potential fluorescence, at 10 µM
# [3] = nonspecific membrane potential effects, parental HEK293, confirmation, counter-screen for TRPC6 inhibitor project, cell-based, second counter screen (AID 2779;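 active = membrane potential signal moving either way by over 3 SD of the maximum-effect control, in both duplicate plates, meaning non-specific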); settings: parental HEK293 membrane potential dye fluorescence; at 10 µM; maximal acetylcholine challenge after compound addition
# [4] = membrane potential modulation in parental HEK293, confirmation, counter-screen for TRPC6 inhibitor project, cell-based (AID 2780;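 active = membrane potential signal shifting up or down by more than 3 SD of buffer-only wells, on both duplicate plates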;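 as to membrane potential signal change: plate controls were buffer EC0 wells for no effect and acetylcholine ECmax wells for full effect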); settings: parental HEK293 membrane potential dye fluorescence; at 10 µM
# [5] = target: Short transient receptor potential channel 6 (Mus musculus) (UniProt Q61143); test: mouse TRPC6 channel inhibitors, confirmation, HEK293 cells, membrane potential dye, duplicate (AID 488960); settings: ACh-evoked depolarization, at 10 µM; stronger effect = higher value;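 as to inhibition: integrated fluorescence ratio of peak minus minimum over baseline after agonist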
# Short transient receptor potential channel 6 (Mus musculus), sequence (Q61143 whole entry, looked up): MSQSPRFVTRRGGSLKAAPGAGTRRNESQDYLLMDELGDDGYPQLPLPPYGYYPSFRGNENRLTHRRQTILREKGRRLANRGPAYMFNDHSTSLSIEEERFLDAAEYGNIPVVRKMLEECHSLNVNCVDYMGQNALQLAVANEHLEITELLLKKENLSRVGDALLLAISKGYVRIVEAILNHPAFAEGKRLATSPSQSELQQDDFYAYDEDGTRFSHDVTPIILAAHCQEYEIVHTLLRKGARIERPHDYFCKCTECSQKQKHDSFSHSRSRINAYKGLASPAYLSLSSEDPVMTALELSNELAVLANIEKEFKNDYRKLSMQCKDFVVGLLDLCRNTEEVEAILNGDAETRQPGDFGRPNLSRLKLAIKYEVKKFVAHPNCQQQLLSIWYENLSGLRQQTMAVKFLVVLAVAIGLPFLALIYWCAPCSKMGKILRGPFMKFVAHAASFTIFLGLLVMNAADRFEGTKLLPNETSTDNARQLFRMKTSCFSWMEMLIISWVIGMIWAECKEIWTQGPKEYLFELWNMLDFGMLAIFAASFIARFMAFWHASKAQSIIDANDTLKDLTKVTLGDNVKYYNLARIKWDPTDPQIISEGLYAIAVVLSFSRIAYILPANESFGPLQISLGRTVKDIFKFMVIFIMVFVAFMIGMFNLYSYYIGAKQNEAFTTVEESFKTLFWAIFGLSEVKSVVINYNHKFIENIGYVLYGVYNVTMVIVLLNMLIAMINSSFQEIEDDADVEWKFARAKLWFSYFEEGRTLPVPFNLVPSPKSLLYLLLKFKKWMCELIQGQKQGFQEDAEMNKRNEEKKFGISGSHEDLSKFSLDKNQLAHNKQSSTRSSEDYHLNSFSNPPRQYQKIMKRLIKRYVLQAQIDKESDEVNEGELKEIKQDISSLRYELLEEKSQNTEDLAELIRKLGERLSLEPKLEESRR
# [6] = target: Short transient receptor potential channel 6 (Mus musculus) (UniProt Q61143); test: mouse TRPC6 channel activators, confirmation, HEK293 cells, membrane potential dye, duplicate (AID 488961;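 active = ratio signal rise beyond 5 SD above unstimulated control wells' mean, seen in both duplicate runs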); settings: HEK293-TRPC6 membrane potential dye fluorescence, FDSS, at 10 µM; stronger effect = higher value
# [7] = system: TRPC4 (transient receptor potential cation channel C4 beta), mouse; test: positive allosteric modulators of mouse TRPC4, confirmation, cell-based, second round, Fluo-4, HEK293 TRPC4beta/mu-opioid, 1 µM (AID 2554;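 active = primary screen hit whose fluorescence ratio, in both repeats, exceeds the weak agonist control mean by 3 SD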); settings: DAMGO EC20, Fluo-4 calcium flux, at 1 µM; stronger effect = higher value
# [8] = system: TRPC4 beta (transient receptor potential cation channel C4), mouse; test: positive allosteric modulators of mouse TRPC4, confirmation, cell-based, Fluo-4, HEK293 TRPC4beta/mu-opioid (AID 2555;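 active = primary screen hit whose calcium fluorescence ratio, in both repeats, exceeds the weak agonist control mean by 3 SD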); settings: DAMGO EC20, Fluo-4 calcium flux, at 10 µM; stronger effect = higher value
# [9] = system: TRPC4 (mouse), co-expressed with 5HT1a in HEK293; test: calcium flux potentiators in TRPC4/5HT1a cells, confirmation, counter-screen for TRPC4 potentiator project, cell-based, second counter screen, HEK293 TRPC4/5HT1a, Fluo-4 (AID 434979;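 active = signal rise over 3 SD above mean of control wells given weak agonist, in both repeats and first screen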); settings: Fluo-4 calcium flux, at 10 µM, serotonin added at its EC20 dose; stronger effect = higher value
# [10] = target: Potassium voltage-gated channel subfamily KQT member 1 (Homo sapiens) (UniProt P51787); test: KCNQ1 potassium channel inhibitors, confirmation, cell-based, Tl flux, duplicate (AID 588353;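 active = primary screen active, with duplicate mean exceeding buffer control mean plus 3 SD of buffer wells, cut at about 28% in these data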;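 also: 0% = buffer control ratio and 100% = XE991 inhibitor control ratio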); settings: KCNQ1 cell line, FluxOR thallium flux fluorescence, at 10 µM, stronger effect = higher value
# Potassium voltage-gated channel subfamily KQT member 1 (Homo sapiens), sequence (P51787 whole entry, looked up): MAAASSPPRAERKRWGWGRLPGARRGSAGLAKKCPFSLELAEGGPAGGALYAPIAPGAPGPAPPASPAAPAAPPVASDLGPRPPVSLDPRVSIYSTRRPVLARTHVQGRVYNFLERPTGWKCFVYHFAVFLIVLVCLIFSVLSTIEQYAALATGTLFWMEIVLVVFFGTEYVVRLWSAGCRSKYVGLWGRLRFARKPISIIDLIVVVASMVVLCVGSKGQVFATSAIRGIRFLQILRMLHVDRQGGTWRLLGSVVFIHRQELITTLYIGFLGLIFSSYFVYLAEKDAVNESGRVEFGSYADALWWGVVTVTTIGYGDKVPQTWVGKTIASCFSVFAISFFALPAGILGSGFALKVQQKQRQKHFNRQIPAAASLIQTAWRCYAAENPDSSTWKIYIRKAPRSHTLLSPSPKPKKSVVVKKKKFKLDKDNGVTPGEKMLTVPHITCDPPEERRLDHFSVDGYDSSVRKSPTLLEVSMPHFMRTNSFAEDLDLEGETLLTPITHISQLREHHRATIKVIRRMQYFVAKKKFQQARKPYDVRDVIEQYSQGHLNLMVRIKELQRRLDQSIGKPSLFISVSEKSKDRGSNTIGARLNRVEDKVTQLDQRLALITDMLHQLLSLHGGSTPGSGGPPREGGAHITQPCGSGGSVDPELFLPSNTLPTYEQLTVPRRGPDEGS
# [11] = thallium flux effects in parental CHO cells, counter-screen for KCNQ1 inhibitor project, cell-based, Tl flux (AID 588366;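 active = mean of duplicate thallium-flux fluorescence ratios in parental host cells more than 5 SD below the buffer control mean, cut at about 0.38 in these data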;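 also: ratio is peak minus minimum fluorescence divided by baseline fluorescence; actives read low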); settings: parental CHO-K1, FluxOR thallium flux fluorescence ratio; at 10 µM; stronger effect = lower value; zero means no signal rise above baseline
# [12] = target: Potassium voltage-gated channel subfamily KQT member 2 (Rattus norvegicus) (UniProt O88943); test: KCNQ2 channel inhibition, selectivity assay for KCNQ1 inhibitor project, cell-based (AID 651746;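 active = mean percent inhibition of the KCNQ2 thallium signal more than 5 SD above the buffer-only control wells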;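 also: KCNQ2 expressed in CHO cells; 0% = buffer control wells and 100% = XE-991 inhibitor control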); settings: KCNQ2 cells, FluxOR thallium flux fluorescence, at 10 µM; stronger effect = higher value
# Potassium voltage-gated channel subfamily KQT member 2 (Rattus norvegicus), sequence (O88943 whole entry, looked up): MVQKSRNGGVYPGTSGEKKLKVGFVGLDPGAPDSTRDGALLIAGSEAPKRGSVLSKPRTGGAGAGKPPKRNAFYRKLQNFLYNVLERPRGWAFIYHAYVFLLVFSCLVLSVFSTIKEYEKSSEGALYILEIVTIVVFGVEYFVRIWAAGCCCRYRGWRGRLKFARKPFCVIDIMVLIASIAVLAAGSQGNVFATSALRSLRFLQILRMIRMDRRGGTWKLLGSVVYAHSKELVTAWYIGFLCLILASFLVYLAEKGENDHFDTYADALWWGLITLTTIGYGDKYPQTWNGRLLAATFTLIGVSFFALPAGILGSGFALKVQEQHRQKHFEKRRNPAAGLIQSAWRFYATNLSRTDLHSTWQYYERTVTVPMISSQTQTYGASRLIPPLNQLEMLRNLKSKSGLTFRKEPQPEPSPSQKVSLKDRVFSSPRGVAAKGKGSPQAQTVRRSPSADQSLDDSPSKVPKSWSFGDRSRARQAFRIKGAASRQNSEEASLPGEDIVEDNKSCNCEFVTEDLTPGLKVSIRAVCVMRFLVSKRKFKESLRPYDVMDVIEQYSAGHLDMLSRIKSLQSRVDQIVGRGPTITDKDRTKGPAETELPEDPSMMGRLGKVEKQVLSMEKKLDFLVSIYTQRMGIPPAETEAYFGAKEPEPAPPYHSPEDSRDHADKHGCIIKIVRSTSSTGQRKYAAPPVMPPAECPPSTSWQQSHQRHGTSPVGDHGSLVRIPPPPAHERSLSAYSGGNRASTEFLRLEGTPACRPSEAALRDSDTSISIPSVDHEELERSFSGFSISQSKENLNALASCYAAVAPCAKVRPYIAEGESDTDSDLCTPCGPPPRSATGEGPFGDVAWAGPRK
# [13] = target: Potassium voltage-gated channel subfamily E member 1 (Homo sapiens) + Potassium voltage-gated channel subfamily KQT member 1 (Homo sapiens) (UniProt P15382+P51787); test: KCNQ1/KCNE1 channel inhibition, selectivity assay for KCNQ1 inhibitor project, CHO-K1 cells, thallium flux, FluxOR (AID 652147;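 active = mean percent inhibition of duplicate wells above the buffer-only control mean plus 3 SD of those controls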); settings: FluxOR thallium flux fluorescence, at 10 µM; stronger effect = higher value
# Potassium voltage-gated channel subfamily E member 1 (Homo sapiens) + Potassium voltage-gated channel subfamily KQT member 1 (Homo sapiens), sequence (P51787 whole entry, looked up): as the sequence (P51787 whole entry, looked up) above
# [14] = parental HEK293 membrane potential modulation, confirmation, counter-screen for TRPC6 modulator project, cell-based (AID 488924;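 active = membrane potential signal moves up or down beyond 5 SD from buffer-only wells, on both duplicate plates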); settings: parental HEK293, membrane potential dye fluorescence; at 10 µM
# [15] = modulation of acetylcholine-evoked membrane potential, parental HEK293, confirmation, counter-screen for TRPC6 modulator project, cell-based, second counter-screen, membrane potential dye (AID 488926;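 active = membrane potential signal drops by more than 5 SD from the mean control signal, in both duplicate plates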;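 as to inhibition: plate controls were acetylcholine ECmax control wells for no effect and buffer only wells for full effect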); settings: parental HEK293, membrane potential dye fluorescence, at 10 µM, after compound, maximal acetylcholine stimulation; stronger effect = higher value
# [16] = system: Transient receptor potential cation channel subfamily C member 4 (mouse); test: TRPC4 modulation by TRPC6 hit compounds, confirmation, selectivity assay for TRPC6 modulator project, cell-based, HEK293 TRPC4/mu-opioid, membrane potential dye, mouse (AID 488927;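 active = membrane potential signal moved up or down beyond 5 SD of buffer control wells, in both duplicate plates, actives on both sides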;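 as to percent change from control (negative = decrease, positive = increase): plate controls were assay buffer wells for no effect and DAMGO maximal-effect wells for full effect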); settings: membrane potential fluorescence, at 10 µM
# [17] = system: TRPC4 (transient receptor potential cation channel C4), mouse; test: TRPC4 inhibition by TRPC6 hit compounds, confirmation, selectivity assay for TRPC6 modulator project, cell-based, second screen, HEK293 TRPC4/mu-opioid, membrane potential dye (AID 488928;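 active = drop in membrane potential signal beyond 5 SD of the control wells in both duplicate plates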;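 also: TRPC4 counter screen for TRPC6 hits run under conditions tuned for TRPC6 not TRPC4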); settings: membrane potential dye fluorescence, at 10 µM, stimulated with maximal-effect DAMGO; stronger effect = higher value
smiles,measurement,setting,value
CCN(CC)CCn1c2ccc(Cl)cc2c2nc(C)sc21,inhibition,[1],57.5% (active)
same,outcome,[2],inactive
same,outcome,[3],inactive
same,membrane potential signal change,[4],-267% (active)
same,inhibition,[5],49.7% (active)
same,outcome,[6],inactive
O=C(CCN1CCN(Cc2ccccc2)CC1)Nc1nccs1,potentiation,[7],19% (active)
same,potentiation,[8],11% (active)
same,potentiation,[9],17% (active)
Cn1c(=O)n(C)c2cc(C(=O)Nc3ccc4c(c3)OCO4)ccc21,outcome,[1],inactive
same,"activity change, negative = inhibition",[2],-23.4% (active)
same,outcome,[3],inactive
same,membrane potential signal change,[4],-371% (active)
same,outcome,[5],inactive
same,outcome,[6],inactive
C=C(C)c1cccc(C(C)(C)NC(=O)NCCN(CC)CC)c1,outcome,[1],inactive
same,"activity change, negative = inhibition",[2],1.45% (active)
same,outcome,[3],inactive
same,membrane potential signal change,[4],0.09% (active)
same,inhibition,[5],54.4% (active)
same,outcome,[6],inactive
CC(C)(C)NCc1cc(Br)ccc1OC1CCCC1,inhibition,[1],36% (active)
same,"activity change, negative = inhibition",[2],74.6% (active)
same,signal change vs control,[3],5% (active)
same,membrane potential signal change,[4],38.4% (active)
same,inhibition,[5],123% (active)
CCOC(=O)N1CCC(O)(c2cc(C)c(C)cc2C)CC1,outcome,[1],inactive
same,outcome,[2],inactive
same,outcome,[3],inactive
same,outcome,[4],inactive
same,inhibition,[5],55% (active)
CCOC(=O)N1CCC(NC(=O)CN2C(=O)COc3ccc(C(C)(C)C)cc32)CC1,outcome,[1],inactive
same,outcome,[2],inactive
same,outcome,[3],inactive
same,outcome,[4],inactive
same,outcome,[5],inactive
CCCc1cc(=S)n2c([nH]c3ccccc32)c1C#N,outcome,[1],inactive
same,"activity change, negative = inhibition",[2],33.6% (active)
same,outcome,[3],inactive
same,membrane potential signal change,[4],22.1% (active)
same,inhibition,[5],51.5% (active)
same,inhibition,[10],80.5% (active)
same,fluorescence ratio (Tl flux),[11],0.394
same,inhibition,[12],91.3% (active)
same,outcome,[13],inactive
CCN(CC)S(=O)(=O)c1ccc(N2CC(C(=O)NCc3cccnc3)CC2=O)cc1 (stereo unspecified),outcome,[14],inactive
same,outcome,[15],inactive
same,outcome,[16],inactive
same,outcome,[17],inactive
same,outcome,[5],inactive
same,outcome,[6],inactive
Cc1ccc2c(c1)C1CN(C)CCC1N2C(=S)Nc1ccc(Cl)cc1Cl (stereo unspecified),outcome,[14],inactive
same,outcome,[15],inactive
same,"percent change from control (negative = decrease, positive = increase)",[16],-10% (active)
same,inhibition,[17],49.5% (active)
same,outcome,[5],inactive
same,outcome,[6],inactive
CN1CCN(C(=O)N2c3ccccc3CCc3ccccc32)CC1,outcome,[14],inactive
same,outcome,[15],inactive
same,"percent change from control (negative = decrease, positive = increase)",[16],14.5% (active)
same,outcome,[17],inactive
same,outcome,[5],inactive
COc1ccc(Cl)cc1NC(=O)CCS(=O)(=O)c1cc2c(cc1C)NC(=O)CO2,outcome,[14],inactive
same,outcome,[15],inactive
same,"percent change from control (negative = decrease, positive = increase)",[16],-9.5% (active)
same,outcome,[17],inactive
same,outcome,[5],inactive
same,outcome,[6],inactive
O=[N+]([O-])c1ccccc1Nc1ccc(O)cc1,membrane potential signal change,[14],-186% (active)
same,outcome,[15],inactive
same,"percent change from control (negative = decrease, positive = increase)",[16],-32% (active)
same,inhibition,[17],61.5% (active)
same,outcome,[5],inactive
same,outcome,[6],inactive
Cc1ccc(NC(=S)N(CCCN2CCCC2)Cc2cccn2Cc2ccc(Cl)cc2)cc1,outcome,[14],inactive
same,outcome,[15],inactive
same,outcome,[16],inactive
same,inhibition,[17],47.5% (active)
same,outcome,[5],inactive
same,outcome,[6],inactive
O=C1CN(C(=O)c2ccccc2F)C(c2ccc(F)cc2)c2cc(F)ccc2N1 (stereo unspecified),membrane potential signal change,[14],106% (active)
same,outcome,[15],inactive
same,"percent change from control (negative = decrease, positive = increase)",[16],26.5% (active)
same,outcome,[17],inactive
same,outcome,[5],inactive
same,outcome,[6],inactive
CCN1CCN(c2ccc([N+](=O)[O-])cc2C(=O)c2ccc(Cl)cc2)CC1,membrane potential signal change,[14],150% (active)
same,outcome,[15],inactive
same,"percent change from control (negative = decrease, positive = increase)",[16],20.5% (active)
same,inhibition,[17],63.5% (active)
same,outcome,[5],inactive
same,outcome,[6],inactive
CC(C)C(c1nnnn1CCc1ccccc1)N1CCN(C(=O)c2ccco2)CC1 (stereo unspecified),membrane potential signal change,[14],153% (active)
same,inhibition,[15],85.5% (active)
same,"percent change from control (negative = decrease, positive = increase)",[16],27.5% (active)
same,outcome,[17],inactive
same,inhibition,[5],70% (active)
Clc1ccc(-n2nnnc2-c2cnc(-c3ccccn3)nc2-c2cccs2)cc1,membrane potential signal change,[14],133% (active)
same,outcome,[15],inactive
same,"percent change from control (negative = decrease, positive = increase)",[16],19.5% (active)
same,outcome,[17],inactive
same,outcome,[5],inactive
c1ccc(C2CNCc3c2ccc2ccccc32)cc1 (stereo unspecified),outcome,[14],inactive
same,outcome,[15],inactive
same,outcome,[16],inactive
same,inhibition,[17],81.5% (active)
same,inhibition,[5],58% (active)
same,outcome,[6],inactive
N=c1c2c3c(sc2nc2n1CCCCC2)CCCC3,membrane potential signal change,[14],-118% (active)
same,outcome,[15],inactive
same,"percent change from control (negative = decrease, positive = increase)",[16],-22.5% (active)
same,inhibition,[17],55.5% (active)
same,inhibition,[5],61% (active)
same,outcome,[6],inactive
CCOc1nc(NCCN2CCOCC2)nc(Nc2ccc(C)cc2)n1,membrane potential signal change,[14],98% (active)
same,outcome,[15],inactive
same,"percent change from control (negative = decrease, positive = increase)",[16],15% (active)
same,outcome,[17],inactive
same,outcome,[5],inactive
OCCC1CN(Cc2ccc3nsnc3c2)CCN1C1CCCCC1 (stereo unspecified),membrane potential signal change,[14],109% (active)
same,outcome,[15],inactive
same,"percent change from control (negative = decrease, positive = increase)",[16],18% (active)
same,inhibition,[17],37% (active)
same,outcome,[5],inactive
CCCC(=O)Nc1ccc(C(=O)NCCCn2ccnc2)cc1,outcome,[14],inactive
same,outcome,[15],inactive
same,outcome,[16],inactive
same,outcome,[17],inactive
same,outcome,[5],inactive
same,outcome,[6],inactive
CCC(C)(C)NC(=O)CN(C(=O)CCC(=O)Nc1nccs1)c1ccc2c(c1)OCO2,outcome,[14],inactive
same,outcome,[15],inactive
same,outcome,[16],inactive
same,outcome,[17],inactive
same,outcome,[5],inactive
same,outcome,[6],inactive
Cc1nc(C(=O)NCc2ccccc2)sc1C1(C)CC(c2cccnc2)=NO1 (stereo unspecified),outcome,[14],inactive
same,inhibition,[15],97.5% (active)
same,outcome,[16],inactive
same,outcome,[17],inactive
same,inhibition,[5],114% (active)
